Source: PubChem BioAssay (National Center for Advancing Translational Sciences (NCATS))
In the library only some 8.9% were active in any assay of this set; here they are far more common.
SW480 rerep: A quantitative high throughput screen for small molecules that induce DNA re-replication in SW480 colon adenocarcinoma cells. AID 624297, 2012. Potency, µM (doses to about 46.1 µM), usual class: activators. SW480 DNA re-replication, Hoechst DNA content imaging, 48 h. hit rate 1.8% among 340,000; further: nearly all actives have a fitted effect of over 55% in size
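First, 250 cells per well were seeded. Next, compound or vehicle (23 nL) was pinned in, plates sat 48 hr at 37 C. Finally Hoechst was added for 40 min before fluorescence scanning.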
KB-3-1 tox: qHTS assay for MDR1-selective chemotherapeutics: Primary screen using the parental adenocarcinoma cell KB-3-1 | KB-3-1 viability, CellTiter-Glo ATP luminescence, 72 h | AID 1347075, 2019 | Potency, µM (doses to about 46.1 µM), actives largely listed as cytotoxic | hit rate 1.4% among 400,000; further: nearly all actives have a fitted effect of over 60% in size
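Cells are dispensed, compounds pinned in, plates held at 37 °C for 72 h, then CellTiter-Glo is added and luminescence read after 10 minutes. Cell line: parental KB-3-1 in phenol-red-free DMEM, 10% FBS.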
MCF10A rereplic: A quantitative high throughput screen for small molecules that induce DNA re-replication in MCF 10a normal breast cells; MCF 10A DNA re-replication, Hoechst nuclear intensity, 48 h; Potency, µM (top dose mostly 46.1 µM), hits mostly activators; hit rate 2.9% among 350,000; further: nearly all actives have a fitted effect of over 50% in size
KB-V1 MDR tox: qHTS assay for MDR1-selective chemotherapeutics: Primary screen using the drug-selected MDR subline cells KB-V1; KB-V1 MDR cells viability, CellTiter-Glo, 72 h; Potency, µM (top dose mostly 46.1 µM), usual class: cytotoxic; hit rate 3.4% among 400,000; AID 1347076, 2019; further: nearly all actives have a fitted effect of over 60% in size
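Cytotoxicity via CellTiter-Glo luminescence after 72 h compound exposure at 37 degrees C. Cells: drug-selected KB-V1 line, DMEM phenol-red free plus 10% FBS. Compounds tested at multiple concentrations; normalized data fitted to concentration-effect curves.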
D3 ag: qHTS of D3 Dopamine Receptor Agonist: qHTS; D(3) dopamine receptor (Homo sapiens), P35462; max activation, %; D3R DiscoveRx beta-arrestin cells, luminescence, 90 min; hit rate 0.58% among 410,000; in the data active means max activation above about 30%
Target sequence (P35462 whole entry, looked up): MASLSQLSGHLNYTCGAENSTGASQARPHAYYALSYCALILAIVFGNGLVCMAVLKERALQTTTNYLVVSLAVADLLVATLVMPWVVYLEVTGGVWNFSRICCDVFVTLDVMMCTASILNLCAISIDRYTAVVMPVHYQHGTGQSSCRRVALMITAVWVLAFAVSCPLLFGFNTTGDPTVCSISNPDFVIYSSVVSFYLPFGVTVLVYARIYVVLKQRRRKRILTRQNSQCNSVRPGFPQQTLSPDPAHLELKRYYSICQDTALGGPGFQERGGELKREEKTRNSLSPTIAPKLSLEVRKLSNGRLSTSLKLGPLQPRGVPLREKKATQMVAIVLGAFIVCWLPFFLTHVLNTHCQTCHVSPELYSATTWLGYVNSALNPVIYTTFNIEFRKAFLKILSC
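Agonist-mode cell screen: cells plated at 1500/well and incubated overnight at 37 °C, then exposed to library compounds for 90 min at 37 °C. Detection reagent was added for 30–60 min at room temperature, and luminescence was read.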
D3 antag: qHTS of D3 Dopamine Receptor Antagonist: qHTS | D(3) dopamine receptor (Homo sapiens), P35462 | D3R cells, DiscoveRx beta-arrestin luminescence, antagonist mode; stronger effect = lower value | max response, negative = inhibition, % | hit rate 2.5% among 360,000 | AID 652054, 2013; in the data active means max response below about -50%; inconclusive means no clear call, values can overlap the other calls
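Cells expressing the human receptor were seeded at 1500 cells/well, incubated overnight at 37 degrees C in 5% CO2, then exposed to library compounds with dopamine controls for 90 minutes at 37 degrees C before luminescent detection.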
Hits are given with their value; 0 = inactive; ? = inconclusive; - = not tested or not shown; ! = not confirmed by another sample. Unless noted, the call rests on the fitted dose curve; in most records, active means well fitted curve in the direction sought with a large enough effect; inconclusive means small, poorly fitted or top-dose-only effect, or another doubt; inactive means no such curve, though single readings can be large; an effect the other way counts as inactive or inconclusive.

SMILES | SW480 rerep | KB-3-1 tox | MCF10A rereplic | KB-V1 MDR tox | D3 ag | D3 antag
CCN(CC)S(=O)(=O)c1ccc(NC(=O)c2ccc(CN3CCOCC3)cc2)cc1 | 0 | 3.26µM | 0 | ? | 0 | 0
CN1CCC(=C2c3ccccc3CCc3cccnc32)CC1 | - | - | - | - | 0 | -
COc1ccc2c(c1)c1c(c(=O)n(Cc3ccccc3)c(=O)n1CC(=O)NCc1ccc(C)cc1)n2C | - | 0 | - | 0 | 0 | -
CCCN1C=CC(=C2C(=O)c3ccccc3C2=O)C=C1 | 0 | ? | 0 | 2.9µM | 0 | 0
O=C(NCCC1=CCCCC1)C(=O)NCC1OCCCN1S(=O)(=O)c1ccccc1 (centres undefined) | 0 | 0 | 0 | 9.2µM | 0 | 0
COc1ccccc1N1CCN(C2CCCN(S(=O)(=O)c3ccc(C)cc3)C2)CC1 (centres undefined) | 0 | 0 | 0 | 0 | 0 | -80
CCCN(CCC)c1nc(-c2ccccn2)nc2ccccc12 | 10µM | 4.6µM | 21µM | 2.9µM | 0 | ?
O=C(Cn1nc(-c2ccc(Cl)cc2)ccc1=O)N1CCN(c2ccccc2)CC1 | 0 | 0 | 0 | 20.6µM | 0 | ?
O=C(Cn1nc(C(F)(F)F)c2c1CCCC2)N1CCOCC1 | 0 | 0 | 0 | 0 | 0 | 0
COc1ccc(Cn2c(CCC(=O)Nc3ccc(OC)c(Cl)c3)nc3cccnc32)cc1 | - | 0 | - | 0 | 0 | -
CC(C)Cc1nc2oc3c(Cl)ncnc3c2c2c1CCC2 | 4.1µM | 0 | ? | 0 | 0 | 0
COc1ccc(OCCn2nnc3sc4c(c3c2=O)CCCC4)cc1 | - | 0 | - | 0 | 0 | -
CCOC(=O)[C@]12CCC=C1N(Cc1cccc3ccccc13)C(=O)[C@H](CC(=O)NCC13CC4CC(CC(C4)C1)C3)C2 | - | 0 | - | ? | 0 | 0
Cc1ccc2c(c1)c1c3n2CCN=C3CCC1 | 0 | ? | 0 | 14.6µM | 0 | ?
N#Cc1c(C(F)(F)F)cc(-c2cccs2)nc1SC(C(=O)O)c1ccccc1 (centres undefined) | 0 | 0 | 21µM | 0 | 0 | 0
CC(NC(=S)NC1CCCCC1)c1ccc(C(C)(C)C)cc1 (centres undefined) | 0 | ? | 5.8µM | 12µM | 0 | 0
Cn1nc(C(=O)NC2CCCCCC2)ccc1=O | 0 | 0 | 0 | 0 | 0 | 0
O=C1/C(=C\c2ccc(Cl)cc2)CCC1CNc1ccc(Cl)cc1 (centres undefined) | ? | 0 | 5.8µM | 0 | 0 | 0
CCc1ccccc1NC(=O)C1CCN(c2nc3ccccc3[nH]2)CC1 | - | 0 | - | 0 | 0 | -
N#C/C(=C\c1ccc(-c2cccc(Cl)c2)o1)C(=O)Nc1cccc2cccnc12 | 0 | 0 | ? | 0 | 0 | -51
Cc1nc2cccnc2n1-c1cccc(C(=O)N2CCN(c3cccc(Cl)c3)CC2)c1 | - | 0 | - | 0 | 0 | -
Cc1ccc(N2CC(NC(=O)CCc3ccccc3)CC2=O)cc1C (centres undefined) | - | - | - | - | 0 | -
CCC(CO)Oc1cc(NCc2ccc(C(F)(F)F)cc2)c2ncn(C(C)C)c2c1 (centres undefined) | ? | ? | 0 | 0 | 0 | 0
COc1cc2ccccc2cc1C(=O)N/N=C/c1cccs1 | - | 2.31µM | - | 9.2µM | 0 | ?
COc1cc(Cl)c(NS(=O)(=O)c2ccc(-c3ccc(=O)[nH]n3)o2)c(OC)c1 | 0 | 0 | 0 | ? | 0 | 0
SMILES | SW480 rerep | KB-3-1 tox | MCF10A rereplic | KB-V1 MDR tox | D3 ag | D3 antag
CC(=O)c1cccc(NC(=O)CSc2nnc3ccc(-c4ccc(C)cc4)nn23)c1 | - | - | - | - | 0 | -
O=S(=O)(CC(CN1CCCCC1)N1CCCCC1)c1ccccc1 (centres undefined) | ? | 0 | 6.5µM | 0 | 0 | ?
Cc1cc(C(=O)CCl)c(C)n1-c1c(C)n(C)n(-c2ccccc2)c1=O | 21µM | ? | 5.2µM | ? | 0 | 0
COc1ccc(CC(=O)NC2CC(=O)N(c3ccc4c(c3)OCCO4)C2)cc1 (centres undefined) | - | 0 | - | 0 | 0 | -
O=C(CCCN1CCN2CCCC2C1)c1ccc(F)cc1 (centres undefined) | 0 | - | 0 | - | 0 | -
Cc1ccc2nc(Cl)c3cc(C(=O)N(C)C4CCCCC4)sc3c2c1 | - | 0 | - | 0 | 0 | -
Cc1c2cnn(-c3ccccc3)c(=O)c2c(C)n1CC(=O)NCCc1ccc(Cl)cc1 | - | 0 | - | 0 | 0 | -
COC(=O)C1=CN(Cc2ccc(OC)cc2)C=C(C(=O)OC)C1c1ccsc1 | 23µM | 0 | ? | ? | 0 | 0
Cc1ccc(Cl)cc1N1CCN(C(=O)CSc2cc(=O)n(C)c3ccccc23)CC1 | - | 0 | - | 0 | 0 | -
COc1ccc(S(=O)(=O)N2c3ccccc3OCC2c2ccccc2)cc1 (centres undefined) | 3.7µM | 8.2µM | 5.8µM | 5.8µM | 0 | ?
O=C(Nc1cc(-c2nc3ccccc3s2)ccc1Cl)c1ccc2c(c1)OCO2 | 0 | 0 | 9.2µM | 0 | 0 | 0
CC(C(=O)Nc1ccccc1-c1ccccc1)N1CCN(C(=O)c2ccccc2)CC1 (centres undefined) | 0 | 0 | 0 | 0 | 0 | 0
CCOc1ccc(C(=O)NCC(c2ccc3c(c2)OCO3)N2CCN(c3ccccc3F)CC2)cc1 (centres undefined) | - | 0 | - | 0 | 0 | -
Cc1cc(OCc2nc(N)nc(N)c2-c2ccc(Cl)c(Cl)c2)ccc1[N+](=O)[O-] | ? | 2.06µM | ? | 1.03µM | 0 | 0
Cn1c(SCc2ccccc2)nc2ccsc2c1=O | 0 | 0 | ? | ? | 35.2 | 0
O=C(CSc1n[nH]c(-c2ccncc2)n1)Nc1ccc(F)cc1 | 0 | 0 | 0 | 0 | 0 | 0
Cc1c(C(=O)Nc2ccc(F)c(F)c2)oc2ccc(S(=O)(=O)N(C)C3CCCCC3)cc12 | - | - | - | - | 0 | -
Cc1ccc(Nc2nc(-c3c(C)nc4ccccn34)cs2)cc1 | ? | 0.021µM | ? | 0.16µM | 0 | 0
CC(=O)c1c(C)[nH]c(C(=O)OCC(=O)Nc2cccc(S(=O)(=O)N3CCCC3)c2)c1C | 0 | 2.3µM | 0 | ? | 0 | 0
COc1ccc(C(=O)C2CCCN(C(=O)c3ccnn3C)C2)cc1OC (centres undefined) | 0 | 0 | 0 | 0 | 0 | 0
CCn1cc2nc(SCc3ccccc3Cl)n(Cc3ccc(OC)cc3)c(=O)c2n1 | - | 0 | - | 0 | 0 | -
Cc1cc(O)c2c(c1O)C(=O)[C@]13C(=C2O)C(=O)[C@@H]2[C@@H](O)[C@H]1[C@@H]1[C@H](O)[C@H]3C(=O)C3=C(O)c4c(O)cc(C)c(O)c4C(=O)[C@]312 | 0 | 1.2µM | 0 | 0 | 0 | 0
COc1ccc(-c2csc3nc(-c4ccccc4C)oc(=O)c23)cc1OC | - | 0 | - | 0 | 0 | -
O=C(C1CCN(c2ncnc3c2nc2n3CCCCC2)CC1)N1CCN(c2ccccc2F)CC1 | 0 | 0 | 0 | 0 | 61.6! | 0
COc1ccc([N+](=O)[O-])cc1NC(=O)Cc1ccc(C)cc1 | 0 | 0 | 0 | 0 | 0 | 0
CC1=C(C(=O)NCc2ccc(C)cc2)C2(CCCCC2)OC1=O | - | - | - | - | 0 | -
Cn1c(NC(=O)c2ccc(F)cc2)nc2ccccc21 | ? | ? | 0 | 0 | 0 | 0
COc1ccc(C)cc1NC(=O)CC(=O)Nc1ccc2nc3n(c(=O)c2c1)CCCCC3 | - | ? | - | ? | 0 | -
